This is an account of results in PubChem BioAssay AID1063 (University of Pittsburgh Molecular Library Screening Center, 2008).

In general, inhibition refers to the relative decrease from the control value, in per cent.

Hit rate of the full screen: of about 200,000 compounds, about 18,000 (9%) were called active. The entries come from a sample that favours actives as a whole. A number with no mark means an inactive call. Cut-off read from the data, not from the text of the source: active = inhibition above about 50%; inactive = the rest.

A short description of this test: Leishmania major promastigote growth inhibition, primary screen (AID 1063).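 Note: promastigotes grown with compound for 44 hours at 28 °C.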 Conditions: Leishmania major promastigotes, resazurin fluorescence viability; at 10 µM; active compounds read high.
For `CC/C(O)=C1\C(=O)CC(C)(C)CC1=NCCc1nc2ccccc2[nH]1`, the inhibition is 2.52%. Next, `CCC1CCCCN1CCCNC(=O)Cn1nc(-c2ccccc2)ccc1=O` (stereo unspecified): -4.42%.

For the molecule `COc1ccccc1N1CCN(C(=O)CN(Cc2ccc(Cl)cc2)S(C)(=O)=O)CC1`, the inhibition was -0.49%. Next, `CC(C)C(=O)NC(=S)Nc1ccccc1F`: -3.27%; `CCc1ccc(/C=C2\SC(N3CCOCC3)=NC2=O)cc1`: 12.3%. Next, `Cn1c(=O)cc(OCC(=O)N2CCN(c3ccccc3F)CC2)c2ccccc21`: -1.08%. The result for `CCOc1ccc(NC(=O)CCC(=O)N/N=C/c2ccc([N+](=O)[O-])s2)cc1` reads 96.6% (active). With `Cc1cc(NC(=O)CSCc2ccccc2C)no1`, the inhibition is -8.79%. Consider `Cc1ccc(S(=O)(=O)N2CC(=O)Nc3ccccc32)cc1C`, for which the inhibition was 3.05%. Turning to `CC(C)(C)c1ccc(C(=O)CSc2ncn[nH]2)cc1`, the inhibition is -1.37%. Next, `CCOC(=O)C1(Cc2cccc(OC)c2)CCN(Cc2csc(C(C)=O)c2)CC1`: 92.9% (active). Next, `COc1cc(NC(=O)c2cc([N+](=O)[O-])ccc2Br)ccc1NC(=O)c1ccco1`: 99% (active); `CCN(CCn1cccn1)Cc1cn[nH]c1-c1ccc(OC)cc1F`: 2.85%.

Take `Cc1cccc(-n2c(=O)c3c(C)c(C)sc3n(CC(N)=O)c2=O)c1`: the inhibition is 4.25%. Next, `CCOC(=O)c1cc2c(=O)[nH]c(C(Cl)(Cl)Cl)nc2o1`: -8.22%; `Cc1cccc2c1N(CCOc1ccccc1)C(=O)C2=O`: 4.82%; `COc1ccc(C2c3[nH]c4ccccc4c3CCN2CCCn2cccn2)cc1C` (stereo unspecified): 16.8%.

Regarding `O=C(c1cccs1)N1CCN(C(=O)N2CCOCC2)CC1`, the inhibition is -6.96%. The result for `CCOC(=O)C/C(C)=N\Nc1ccc([N+](=O)[O-])cc1[N+](=O)[O-]` reads 2.68%. The result for `CCn1c2ccccc2c2cc(NC(=O)COC(=O)c3cc(S(=O)(=O)N4CCCCC4)ccc3Cl)ccc21` reads 73.8% (active). Next, `CCOc1cccc(-c2nn3c(-c4ccccn4)nnc3s2)c1`: 6.06%. Regarding `COC(=O)COc1ccc(S(=O)(=O)N2CCOCC2)cc1`, the inhibition is -7.05%. Next, `O=C(NCc1cccnc1)c1cccnc1Sc1ccc(Cl)cc1`: 84.6% (active); `O=Cc1cn(Cc2ccccc2)nc1-c1cccnc1`: -1.93%. Next, `O=C(O)c1ccc(NC(=O)c2cccs2)cc1`: -4.2%.

For `O=C(COC(=O)CNC(=O)c1ccccc1F)NCC(F)(F)F`, the inhibition was -0.59%. Take `CC(C)C(=O)NCc1cc(-c2ccc(Cl)cc2)no1`: the inhibition was 1.34%. Next, `O=C(O)/C=C/c1ccc(OCCCF)cc1`: -5.86%.

As to `CC(Sc1nncn1C)C(=O)Nc1cc(C(F)(F)F)ccc1N1CCOCC1` (stereo unspecified), the inhibition was -8.57%. Next, `COc1cccc(C(=O)Nc2ccc(NC(=O)c3ccco3)cn2)c1`: 4.41%. With `Cc1cccc(C)c1NC(=S)N(Cc1cccnc1)Cc1ccccc1Cl`, the inhibition was 93.8% (active). The result for `Fc1cccc2ncnc(OCc3ccccc3)c12` reads -9.83%; that for `COc1ccc(-c2nnc(SC(C)C#N)o2)cc1` (stereo unspecified), -3.1%. The result for `O=C(N/N=C/c1ccc([N+](=O)[O-])o1)c1cn(-c2ccccc2)nc1-c1ccc(F)cc1` reads 63.2% (active); that for `O=C(CN1CCN(c2ccc(Cl)cc2)CC1)NCc1cccs1`, -4.73%; that for `COc1cc(OC)c(C2=NOC(C(=O)Nc3c(C)n(C)n(-c4ccccc4)c3=O)C2)cc1Cl` (stereo unspecified), -5.3%.

As to `CC(=O)Nc1ccc(-c2csc(NC(=O)Nc3ccccc3)n2)cc1`, the inhibition is 58.2% (active). The result for `COc1ccc(-c2[nH]ncc2CN(C)Cc2cccnc2)c(F)c1` reads 5.13%; that for `CCN(CC)S(=O)(=O)c1ccc(Cl)c(NC(=O)c2ccncc2)c1`, 19.7%. In the case of `CCCCOc1ccc(C(C)(O)CCN2CCOCC2)cc1` (stereo unspecified), the inhibition is 67.4% (active).

On to `FC(F)Oc1ccc(NC(=S)NCc2ccco2)cc1Cl`, for which the inhibition is 12.2%. Next, `Cc1noc(C)c1COc1cccc(C(=O)Nc2cccnc2)c1`: 4.43%. Next, `Cc1ccc(OCC(=O)Nc2ccccc2Sc2ccc(Cl)cc2)c([N+](=O)[O-])n1`: 7.6%.

On to `COc1ccccc1/C=N\Nc1cc(C)nc(-n2nc(C)cc2C)n1`, for which the inhibition is 98.9% (active). Turning to `Cc1ccc(-n2c(O)c(C=Nc3ccc(S(=O)(=O)Nc4ncccn4)cc3)c3ccccc3c2=O)cc1C`, the inhibition is -5.1%. The result for `CCNC(=O)COC(=O)CCNC(=O)c1cccc(C)c1` reads -5.94%. Next, `COc1ccc(CCNC(=O)c2cc3sccc3n2C)cc1OC`: 7.15%; `COc1ccc(/C=C/C(=O)NC(=S)NN2CCCCC2c2cccnc2)cc1` (stereo unspecified): 69.9% (active). The result for `O=C(CCC(=O)NNc1nc2ccccc2c2nc(-c3ccccc3)nn12)NCCCN1CCCC1=O` reads 1.2%; that for `O=C(NC1CCCCC1)n1c(=O)oc2cc(S(=O)(=O)N3CCCCC3)ccc21`, 2.93%. In the case of `O=C(NCCSCc1ccccc1)c1ccc(Cl)c(S(=O)(=O)N2CCOCC2)c1`, the inhibition was 5.02%. Next, `Cc1cccc(NC(=S)NC23CN4CN(CN(C4)C2)C3)c1`: -0.78%; `CN(C)C(=O)N1CCNCC1`: -4.41%; `CCOCCCNC(=S)N1CCC(NC(=O)C2CCCCC2)CC1`: -5.68%. Consider `COc1cc(NC(=O)CSc2nnc3ccc(-c4ccncc4)nn23)cc(OC)c1`, for which the inhibition was -2.79%. In the case of `O=C(Nc1ccc(F)cc1)N1CCCC(c2nc3c(nnn3Cc3ccccc3Cl)c(=O)[nH]2)C1` (stereo unspecified), the inhibition is -7.44%. On to `O=C1CCCCC(=O)c2ccccc2N1`, for which the inhibition was 0.26%. The result for `O=C(COC(=O)c1cc2c(s1)CCCC2)NCc1ccccc1Cl` reads -8.28%; that for `COc1ccc(Sc2nc(-c3ccccc3)ncc2OC)cc1`, -4.44%; that for `CCOC(=O)CSc1nnc(NC(=O)c2cccc(S(=O)(=O)N3CCCC3)c2)s1`, -6.49%. In the case of `CCOc1cc(/C=N/O)ccc1OCc1ccccc1F`, the inhibition was -1.85%. Next, `O=C(NCC1CCN(Cc2ccccc2Cl)CC1)Nc1cccc(Cl)c1`: 76.4% (active); `COC(=O)N/N=C/c1ccc(/C=N/NC(=O)OC)cc1`: -5.23%; `Cc1cccc(OCCCC(=O)Nc2ccc(S(=O)(=O)N3CCCC3)cc2)c1`: 44.8%. The result for `CCOC(=O)Cn1c(=O)oc2cc(S(=O)(=O)NCC3CCCO3)ccc21` (stereo unspecified) reads -5.87%. Next, `CC(c1ccco1)N(C(=O)c1ccc(S(=O)(=O)N2CCCCC2)cc1)c1ccccn1` (stereo unspecified): 89.7% (active); `Cc1cccc(-n2c(C)cc(/C=N/NC(N)=S)c2C)c1`: 79.6% (active); `COc1ccc(-n2c(C)nn(CC3CC3)c2=O)cc1`: -6.72%. As to `Cc1ccc(NC(=O)NC2CCCCC2)cc1S(=O)(=O)N1CCOCC1`, the inhibition was 27.4%.

Take `O=C(CSc1ccc(-c2ccco2)nn1)NCc1ccc2c(c1)OCO2`: the inhibition is 14%. The result for `O=C1CSC(c2cccc(F)c2)N1c1ccccc1F` (stereo unspecified) reads 1.64%. The result for `Cc1ccc(CN(C)CC(=O)Nc2cccc([N+](=O)[O-])c2)o1` reads 8.58%; that for `Cc1cc(C)c2[nH]c(=O)c(CN(Cc3ccccc3)C(=S)NCCCN(C)C)cc2c1`, 100% (active); that for `COc1ccc(OC)c(NC(=O)CCN2CCC(C)CC2)c1`, 1.65%.

With `O=C(N/N=C\c1ccc(Br)cc1)c1ccc(Cn2cccn2)o1`, the inhibition was 1.72%. The result for `COc1ccc(CN(C)C(=S)Nc2ccc(Cl)cc2Cl)cc1` reads 4.79%; that for `COc1ccc(NS(=O)(=O)c2ccc(NC(=S)NC(=O)CC(C)C)cc2)cc1`, 96.7% (active). In the case of `CCN(CC)C(=O)CN(c1cccc([N+](=O)[O-])c1)S(=O)(=O)c1ccccc1`, the inhibition is -3.8%. Next, `CCN(CC)c1ccc2oc(=O)c(C)nc2c1`: 96.6% (active). Next, `Cc1cccc(OCC(=O)Nc2ccccc2F)c1`: 8.74%; `CC1CCCCN1CC(=O)NCc1ccc2c(c1)OCO2` (stereo unspecified): 4.4%; `Cc1cccc(NS(=O)(=O)c2ccc(C)c(C(N)=O)c2)c1`: -3.69%. The result for `O=C(CC(O)(C(F)(F)F)C(F)(F)F)Nc1ccc(Cl)c(Cl)c1` reads 100% (active). In the case of `O=C(Cc1ccc(F)cc1)N1CCN=C1SCc1cccc([N+](=O)[O-])c1`, the inhibition is 46.3%. Next, `O=C(CN1C(=O)C2C3C=CC(C3)C2C1=O)Nc1nc(-c2ccccn2)cs1` (stereo unspecified): 97.2% (active); `CC(=O)n1c(C=Nc2ccccc2)c(O)c2ccccc21`: 4.07%.

On to `C/C(N)=C(/C#N)C(=O)COC(=O)c1cc(-c2cccc(Br)c2)nc2ccccc12`, for which the inhibition is 59.9% (active). Next, `Cc1cccc(N(C(=O)Cc2cccs2)C(C(=O)NC2CCCC2)c2ccsc2)c1` (stereo unspecified): 3.72%; `COc1cc(/C=N/NC(=O)c2ccccc2)ccc1OS(=O)(=O)c1ccccc1`: 1.2%. Take `COCCCNC(=S)NNC(=O)C(O)(c1ccccc1)c1ccccc1`: the inhibition was -3.7%. The result for `COc1cc(C(=S)N2CCOCC2)ccc1O` reads -5.63%; that for `COc1ccc(C(=O)NC2CCN(C(=S)Nc3ccccc3)CC2)cc1`, -5.57%. The result for `O=C(NCCCN1CCN(Cc2ccccc2)CC1)C1CCN(S(=O)(=O)N2CCCC2)CC1` reads -6.76%. Next, `CC1CC1C(=O)OCC(=O)c1c(N)n(C)c(=O)n(C)c1=O` (stereo unspecified): -4.6%; `S=C(NCCc1ccccc1)NCc1ccccc1Cl`: -3.26%; `COc1ccc(OC)c(C(=O)c2ccc(C(=O)O)cc2)c1`: -2.29%.
